{"source": "ChEMBL document CHEMBL3433997", "about": "“St. Jude Leishmania screening dataset” (2016)", "data": [{"biological_target": "Solute carrier family 2, facilitated glucose transporter member 1 (Homo sapiens) (UniProt P11166)", "sequence (P11166 whole entry)": "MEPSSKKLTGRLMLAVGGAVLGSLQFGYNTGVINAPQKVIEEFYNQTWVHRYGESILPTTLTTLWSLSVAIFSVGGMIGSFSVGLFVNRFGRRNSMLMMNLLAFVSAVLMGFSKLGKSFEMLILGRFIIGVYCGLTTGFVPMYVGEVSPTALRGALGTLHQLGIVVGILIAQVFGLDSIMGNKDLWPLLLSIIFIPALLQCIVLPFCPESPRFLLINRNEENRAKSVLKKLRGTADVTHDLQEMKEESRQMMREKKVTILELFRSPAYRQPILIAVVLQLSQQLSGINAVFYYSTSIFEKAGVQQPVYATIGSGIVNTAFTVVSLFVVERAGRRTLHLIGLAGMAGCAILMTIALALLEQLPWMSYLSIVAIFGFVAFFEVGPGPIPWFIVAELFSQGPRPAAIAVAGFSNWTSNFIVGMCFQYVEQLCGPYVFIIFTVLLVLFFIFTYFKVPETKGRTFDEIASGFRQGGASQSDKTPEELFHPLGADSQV", "assay": "ST_JUDE_LEISH: Cytotoxicity at 2uM final concentration against transgenic Leishmania Mexicana promastigotes LmGLUT1 that are glucose transport deficient and complemented with the human glucose transporter GLUT1. Activity is measured by DNA content using SYBR green in vitro", "assay_type": "functional", "units": {"inhibition": "%"}, "values": [{"smiles": "Cc1cc(=NN=CC=Cc2ccccc2)c2ccccc2[nH]1", "inhibition": 1.28}, {"smiles": "FC(F)(F)c1ccc(CSc2ccc3nnc(-c4ccccn4)n3n2)cc1", "inhibition": 9.17}, {"smiles": "CC(C)c1ccc(NC(=O)NCC2CCCN(CCCCCNC(=O)/C=C/c3ccc(Cl)c(Cl)c3)C2)cc1", "note": "(stereo not given)", "inhibition": 2.73}, {"smiles": "O=C(NCc1ccccc1)Nc1cccc(-c2cccc(-c3nc4cc(C(F)(F)F)ccc4[nH]3)c2)c1", "inhibition": 4.49}, {"smiles": "COc1ccc(-c2csc(C(=O)NC3CCC(N4CCC(c5ccccc5C)CC4)CC3)c2)cc1", "note": "(stereo not given)", "inhibition": 3.25}, {"smiles": "CN(C)c1ccc(CN2CCC(CNC(=O)c3cc(-c4cccc(F)c4)cs3)C2)cc1", "note": "(stereo not given)", "inhibition": -1.95}, {"smiles": "COc1cc2nc(NCCc3ccccc3)nc(NCc3ccc(C#N)cc3)c2cc1OC", "inhibition": 3.59}, {"smiles": "CC(=O)N(C)C1CCN(Cc2cccc(-c3ccc(-c4nc5cc(C(F)(F)F)ccc5[nH]4)cc3)c2)C1", "note": "(stereo not given)", "inhibition": 2.39}, {"smiles": "CCCN(CCC)C(C)CCC(C)Nc1c2ccc(Cl)cc2nc2ccc(OC)cc12", "note": "(stereo not given)", "inhibition": 1.91}, {"smiles": "Cc1cc(F)ccc1-c1nc(NCCCN2CCCC2=O)nc2c1ccc(=O)n2-c1c(F)cccc1F", "inhibition": 15.4}, {"smiles": "CCc1c[nH]c2c(N3CCCS3(=O)=O)cc(C(=O)N[C@@H](Cc3ccccc3)[C@H](O)CNC3CCCCC3)cc12", "inhibition": -0.09}, {"smiles": "CCN(CCS(C)(=O)=O)Cc1ccc(-c2ccc3ncnc(Nc4ccc(OCc5cccc(F)c5)c(Cl)c4)c3c2)o1", "inhibition": 2.48}, {"smiles": "CCNc1cc(C(=O)N[C@@H](Cc2ccccc2)[C@H](O)CNC2CC3CCC2C3)cc(N2CCCCS2(=O)=O)c1", "note": "(stereo not given in full)", "inhibition": 1.78}, {"smiles": "Nc1nc(N)c2c(ccc3c2ccn3Cc2ccc(-c3ccccc3)cc2)n1", "inhibition": 113}, {"smiles": "Cc1cccc2nc(-c3cccc(-c4cccc(NC(=O)Cc5ccc[n+]([O-])c5)c4)c3)[nH]c12", "inhibition": 1.71}, {"smiles": "Cn1cnc2c(SCc3ccc(OCc4ccccc4)cc3)ncnc21", "inhibition": 2.71}, {"smiles": "COc1ccc(CNCCc2cccs2)cc1-c1ccc(OC)c(S(=O)(=O)NCCN2CCCC2)c1", "inhibition": 3.2}, {"smiles": "FC(F)(F)c1ccc2c(C=Cc3ccncc3)c[nH]c2c1", "inhibition": 3.67}, {"smiles": "CCCC1(NC[C@@H](O)[C@H](Cc2ccccc2)NC(=O)c2cc(NCC)cc(N3CCCCS3(=O)=O)c2)CCC1", "inhibition": 4.81}, {"smiles": "CCN(CC)Cc1ccc2c(=O)cc(CCc3cccc(F)c3F)n(CC(=O)N(Cc3ccc(-c4ccc(C(F)(F)F)cc4)cc3)C(C)C)c2c1", "inhibition": 1.44}, {"smiles": "CC(=O)Nc1cccc(CNCc2ccc(-c3cnc(N4CCCC(c5ccccc5)C4)nc3)cc2)c1", "note": "(stereo not given)", "inhibition": 4.23}, {"smiles": "CC(C)(C)Oc1ccc(C[C@@H]2NC3(C(=O)N(Cc4ccc(Cl)c(Cl)c4)c4ccccc43)C3C(=O)N(c4ccc(Br)cc4)C(=O)C32)cc1", "note": "(stereo not given in full)", "inhibition": 4.6}, {"smiles": "CCCc1ccc(C(=O)N2C(c3nccs3)C(C(N)=O)CC2(CC(C)C)C(=O)O)cc1", "note": "(stereo not given)", "inhibition": 1.38}, {"smiles": "NCC1CCCN1Cc1ccc(-c2cccc(-c3nc4cc(C(F)(F)F)ccc4[nH]3)c2)cc1", "note": "(stereo not given)", "inhibition": 1.03}, {"smiles": "COc1cc(CNc2ncc(-c3ccsc3)c(-c3nccs3)n2)cc(OC)c1", "inhibition": 1.79}, {"smiles": "COc1ccc2c(c1CCNCCCCNCCc1c(OC)ccc3c1CCCC3)CCCC2", "inhibition": 47.3}, {"smiles": "COc1ccc(CNC(=O)c2cnc3c(O)cccc3c2Nc2cccc(NC(=O)c3ccc(-c4ccccc4)cc3)c2)cc1", "inhibition": 76.8}, {"smiles": "O=C(Nc1cccc(-c2csc(NC(=O)c3ccc4ccccc4c3)n2)c1)c1ccc2ccccc2c1", "inhibition": 1.53}, {"smiles": "COc1cccc(O)c1CN1CCC2(CCCN(Cc3ccc(F)cc3)C2)C1", "note": "(stereo not given)", "inhibition": 1.04}, {"smiles": "OCC1CCN(Cc2ccc(-c3ccc(-c4nc5cc(F)ccc5[nH]4)s3)cc2)CC1", "inhibition": 4.75}, {"smiles": "NCCCNc1ccnc2cc(Cl)ccc12", "inhibition": -0.29}, {"smiles": "Cc1[nH]c(C)c(-c2ccc(-c3ccc(C#N)cc3)nc2)c(=O)c1Br", "inhibition": 9.47}, {"smiles": "N=C1C=C(N)C(=O)c2ccccc21", "inhibition": 89}, {"smiles": "Cc1ccc(-c2nnc(Nc3ccc(C(=O)N4CCCCC4)cc3)c3ccccc23)cc1S(=O)(=O)NCC1CCCO1", "note": "(stereo not given)", "inhibition": 4.15}, {"smiles": "COc1cc(NC(=O)c2sc(-c3ccc(Cl)cc3)cc2NC(=O)CN2CCCC2)ccc1OCCN1CCCC1", "inhibition": 5.97}, {"smiles": "CCOc1cc(C)ccc1C1CCN(CCCCNC(=O)c2ccc(-c3ccc(C(F)(F)F)cn3)cc2)CC1", "inhibition": 10.4}, {"smiles": "O=C1CCCN1CCCNCc1cccc(-c2ccc(-c3nc4ccccc4[nH]3)s2)c1", "inhibition": -0.73}, {"smiles": "O=C(C=Cc1ccc(Cl)c(Cl)c1)NCCCCCN1CCC(CCCNC(=O)/C=C/c2ccccc2)CC1", "inhibition": 3.12}, {"smiles": "Cc1ccc(CN(Cc2ccc(C(=O)N(C)C)cc2)Cc2ccc3c(c2)OCCO3)cc1C", "inhibition": 0.09}, {"smiles": "Cc1cc(=NN=Cc2ccccc2Cl)c2ccccc2[nH]1", "inhibition": 8.12}]}, {"biological_target": "Hexose transporter 1 (Plasmodium falciparum) (UniProt O97467)", "assay": "ST_JUDE_LEISH: Cytotoxicity at 2uM final concentration against transgenic Leishmania Mexicana promastigotes LmPfHT that are glucose transport deficient and complemented with the Plasmodium falciparum hexose transporter. Activity is measured by DNA content using SYBR green in vitro", "assay_type": "functional", "units": {"inhibition": "%"}, "values": [{"smiles": "Cc1cc(=NN=CC=Cc2ccccc2)c2ccccc2[nH]1", "inhibition": 2.74}, {"smiles": "FC(F)(F)c1ccc(CSc2ccc3nnc(-c4ccccn4)n3n2)cc1", "inhibition": 9.71}, {"smiles": "CC(C)c1ccc(NC(=O)NCC2CCCN(CCCCCNC(=O)/C=C/c3ccc(Cl)c(Cl)c3)C2)cc1", "note": "(stereo not given)", "inhibition": 1.74}, {"smiles": "O=C(NCc1ccccc1)Nc1cccc(-c2cccc(-c3nc4cc(C(F)(F)F)ccc4[nH]3)c2)c1", "inhibition": 4.71}, {"smiles": "COc1ccc(-c2csc(C(=O)NC3CCC(N4CCC(c5ccccc5C)CC4)CC3)c2)cc1", "note": "(stereo not given)", "inhibition": 4.24}, {"smiles": "CN(C)c1ccc(CN2CCC(CNC(=O)c3cc(-c4cccc(F)c4)cs3)C2)cc1", "note": "(stereo not given)", "inhibition": -1.31}, {"smiles": "COc1cc2nc(NCCc3ccccc3)nc(NCc3ccc(C#N)cc3)c2cc1OC", "inhibition": 6.39}, {"smiles": "CC(=O)N(C)C1CCN(Cc2cccc(-c3ccc(-c4nc5cc(C(F)(F)F)ccc5[nH]4)cc3)c2)C1", "note": "(stereo not given)", "inhibition": -4.29}, {"smiles": "CCCN(CCC)C(C)CCC(C)Nc1c2ccc(Cl)cc2nc2ccc(OC)cc12", "note": "(stereo not given)", "inhibition": 2.78}, {"smiles": "Cc1cc(F)ccc1-c1nc(NCCCN2CCCC2=O)nc2c1ccc(=O)n2-c1c(F)cccc1F", "inhibition": 12.9}, {"smiles": "CCc1c[nH]c2c(N3CCCS3(=O)=O)cc(C(=O)N[C@@H](Cc3ccccc3)[C@H](O)CNC3CCCCC3)cc12", "inhibition": 2.13}, {"smiles": "CCN(CCS(C)(=O)=O)Cc1ccc(-c2ccc3ncnc(Nc4ccc(OCc5cccc(F)c5)c(Cl)c4)c3c2)o1", "inhibition": 0.54}, {"smiles": "CCNc1cc(C(=O)N[C@@H](Cc2ccccc2)[C@H](O)CNC2CC3CCC2C3)cc(N2CCCCS2(=O)=O)c1", "note": "(stereo not given in full)", "inhibition": 1.76}, {"smiles": "Nc1nc(N)c2c(ccc3c2ccn3Cc2ccc(-c3ccccc3)cc2)n1", "inhibition": 113}, {"smiles": "Cc1cccc2nc(-c3cccc(-c4cccc(NC(=O)Cc5ccc[n+]([O-])c5)c4)c3)[nH]c12", "inhibition": 1.78}, {"smiles": "Cn1cnc2c(SCc3ccc(OCc4ccccc4)cc3)ncnc21", "inhibition": 4.19}, {"smiles": "COc1ccc(CNCCc2cccs2)cc1-c1ccc(OC)c(S(=O)(=O)NCCN2CCCC2)c1", "inhibition": 1.85}, {"smiles": "FC(F)(F)c1ccc2c(C=Cc3ccncc3)c[nH]c2c1", "inhibition": 3.37}, {"smiles": "CCCC1(NC[C@@H](O)[C@H](Cc2ccccc2)NC(=O)c2cc(NCC)cc(N3CCCCS3(=O)=O)c2)CCC1", "inhibition": 2.33}, {"smiles": "CCN(CC)Cc1ccc2c(=O)cc(CCc3cccc(F)c3F)n(CC(=O)N(Cc3ccc(-c4ccc(C(F)(F)F)cc4)cc3)C(C)C)c2c1", "inhibition": 2}, {"smiles": "CC(=O)Nc1cccc(CNCc2ccc(-c3cnc(N4CCCC(c5ccccc5)C4)nc3)cc2)c1", "note": "(stereo not given)", "inhibition": 2.57}, {"smiles": "CC(C)(C)Oc1ccc(C[C@@H]2NC3(C(=O)N(Cc4ccc(Cl)c(Cl)c4)c4ccccc43)C3C(=O)N(c4ccc(Br)cc4)C(=O)C32)cc1", "note": "(stereo not given in full)", "inhibition": 4.73}, {"smiles": "CCCc1ccc(C(=O)N2C(c3nccs3)C(C(N)=O)CC2(CC(C)C)C(=O)O)cc1", "note": "(stereo not given)", "inhibition": 2.07}, {"smiles": "NCC1CCCN1Cc1ccc(-c2cccc(-c3nc4cc(C(F)(F)F)ccc4[nH]3)c2)cc1", "note": "(stereo not given)", "inhibition": 1.99}, {"smiles": "COc1cc(CNc2ncc(-c3ccsc3)c(-c3nccs3)n2)cc(OC)c1", "inhibition": 1.49}, {"smiles": "COc1ccc2c(c1CCNCCCCNCCc1c(OC)ccc3c1CCCC3)CCCC2", "inhibition": 61.4}, {"smiles": "COc1ccc(CNC(=O)c2cnc3c(O)cccc3c2Nc2cccc(NC(=O)c3ccc(-c4ccccc4)cc3)c2)cc1", "inhibition": 79.7}, {"smiles": "O=C(Nc1cccc(-c2csc(NC(=O)c3ccc4ccccc4c3)n2)c1)c1ccc2ccccc2c1", "inhibition": 1.22}, {"smiles": "COc1cccc(O)c1CN1CCC2(CCCN(Cc3ccc(F)cc3)C2)C1", "note": "(stereo not given)", "inhibition": 2.73}, {"smiles": "OCC1CCN(Cc2ccc(-c3ccc(-c4nc5cc(F)ccc5[nH]4)s3)cc2)CC1", "inhibition": 3.26}, {"smiles": "NCCCNc1ccnc2cc(Cl)ccc12", "inhibition": 1.55}, {"smiles": "Cc1[nH]c(C)c(-c2ccc(-c3ccc(C#N)cc3)nc2)c(=O)c1Br", "inhibition": 10.2}, {"smiles": "N=C1C=C(N)C(=O)c2ccccc21", "inhibition": 100}, {"smiles": "Cc1ccc(-c2nnc(Nc3ccc(C(=O)N4CCCCC4)cc3)c3ccccc23)cc1S(=O)(=O)NCC1CCCO1", "note": "(stereo not given)", "inhibition": 21.1}, {"smiles": "COc1cc(NC(=O)c2sc(-c3ccc(Cl)cc3)cc2NC(=O)CN2CCCC2)ccc1OCCN1CCCC1", "inhibition": 9.91}, {"smiles": "CCOc1cc(C)ccc1C1CCN(CCCCNC(=O)c2ccc(-c3ccc(C(F)(F)F)cn3)cc2)CC1", "inhibition": 9.74}, {"smiles": "O=C1CCCN1CCCNCc1cccc(-c2ccc(-c3nc4ccccc4[nH]3)s2)c1", "inhibition": 0.07}, {"smiles": "O=C(C=Cc1ccc(Cl)c(Cl)c1)NCCCCCN1CCC(CCCNC(=O)/C=C/c2ccccc2)CC1", "inhibition": 2.68}, {"smiles": "Cc1ccc(CN(Cc2ccc(C(=O)N(C)C)cc2)Cc2ccc3c(c2)OCCO3)cc1C", "inhibition": 0.35}, {"smiles": "Cc1cc(=NN=Cc2ccccc2Cl)c2ccccc2[nH]1", "inhibition": 8.36}]}]}
